# Results from ChEMBL document CHEMBL4513216, “Probing the Open Global Health Chemical Diversity Library for Multistage-Active Starting Points for Next-Generation Antimalarials” (ACS Infect Dis, 2020).
# The whole screen tested about 69,000 compounds, of which about 8,600 (12%) showed an effect of 50% or more. The sample as a whole holds a higher share of strong results than the screen did.
# Test system: Plasmodium berghei
# Assay: Screen against P. berghei liver stage (PbLuc), transformed with Luciferase, at 10uM
# Format: functional, HepG2
# Conditions: tested at 10 uM
row,SMILES,INHIBITION [%]
1,CCN(Cc1noc(C2CCC2)n1)C(=O)CCc1cc2n(n1)CCNC2,11.9
2,CC(=O)N1CCCC(C(=O)NCCc2ccc(F)c(Br)c2)C1 (stereo not drawn),9.72
3,FC(F)(F)c1cccc(OC2CCN(Cc3ncc[nH]3)CC2)c1,79.7
4,COC(=O)c1sccc1S(=O)(=O)N1CCC(Oc2ncccc2Cl)CC1,38.5
5,N#Cc1cccc(CN2CC[C@@H]3[C@@H]2CC(=O)N3CCN2CCCC2)c1,21.8
6,CC(C)N[C@@H]1CO[C@H](CNC(=O)c2ccccc2)[C@H]1O,-6.23
7,O=S(=O)(Nc1c(F)cccc1N1CCCC1)c1cncc(F)c1,27.6
8,N#Cc1cccc(CN2CCC3(CC(C(=O)NCC4CC4)=NO3)C2)c1 (stereo not drawn),52
9,COc1ccc(CC(=O)NC2CCN(CC(F)F)CC2)cc1OC,14.4
10,Cc1c[nH]nc1C1CCN(C(=O)CC2CCCC2)C1 (stereo not drawn),-136
11,CC(C#N)CSc1ccccc1NCC(=O)NC(C1CC1)C1CC1 (stereo not drawn),43.4
12,OC(COCc1ccccc1)CN1CC(n2cccn2)C1 (stereo not drawn),39.6
13,COc1ccc(Cl)cc1C(=O)NC(CC(=O)O)c1cccs1 (stereo not drawn),29.7
14,O=C1NCCN1C(CNS(=O)(=O)C1CC1)Cc1cccc(F)c1 (stereo not drawn),20.1
15,Cc1ccc(S(=O)(=O)NCC2CNCCOC2)cc1Cl (stereo not drawn),-95.7
16,CC(=O)Nc1nc(C(=O)NCCOc2ccc(C)cc2)cs1,49.2
17,COCCn1c2c(ccc1=O)CC(NC(=O)c1cscn1)CC2 (stereo not drawn),70.2
18,C[C@]1(O)CCN(Cc2ncccc2F)C[C@@H]1Oc1cccc(F)c1,-4.51
19,CS(=O)(=O)c1ccc(CNC(=O)N2CCC(CO)CC2)cc1,17.4
20,Cc1nnc(C2Cc3ccccc3CN2Cc2nc(C3CC3)no2)o1 (stereo not drawn),23.7
21,CNc1cc2c(nn1)CCN(C(=O)c1cccc3c1OCCO3)C2,51.1
22,COCC(=O)N1CCCC1c1cc(N2CCN(C(C)=O)CC2)cc(C)n1 (stereo not drawn),18.9
23,Cn1nc(C(=O)NCc2cccs2)c2c1CCS(=O)(=O)C2,23.4

row,SMILES,INHIBITION [%]
1,COC[C@]1(O)CCN(Cc2cnc(N(C)C)nc2)CC1(C)C,-28.9
2,CN(Cc1ccccn1)C1CC2(CCN(Cc3ccccn3)CC2)C1,47.4
3,O=S1(=O)NC2(CCCN(CCc3ccccc3)C2)COc2ccccc21 (stereo not drawn),24.2
4,Cc1ccsc1CNC(=O)Nc1ccn(CCN2CCOCC2)n1,64
5,CN(C)S(=O)(=O)NCc1cccnc1Oc1ccc(F)cc1F,31.7
6,Cc1ccc(S(N)(=O)=O)cc1C(=O)NC1CCCC1,12.2
7,Cc1ccc(CN2C[C@@H]3CCCO[C@@H]3[C@H](NC(=O)CC3CC3)C2)s1,49.3
8,CN1CCC(c2nc3ccc(-c4ccccc4)cn3n2)CC1,-15.7
9,O=C(c1cccs1)N1C[C@@H]2OCCN(CC3CCCO3)[C@@H]2C1 (stereo partly drawn),-17.1
10,CC(O)CN1CCN(C(=O)c2ccc(Br)o2)CC1 (stereo not drawn),16.2
11,CCCS(=O)(=O)N1C[C@@H]2C[C@H](C(=O)N3CCCC3)[C@H](C1)O2,35.8
12,c1csc(CN2CCC3(COCCN(CC4CC4)C3)C2)n1 (stereo not drawn),-23.3
13,O=C(Cc1ccc(F)cc1Cl)N[C@@H]1CCNC[C@H]1O,4.59
14,NC(=O)NC(=O)C(c1ccccc1)N1CCN(Cc2ccsc2)CC1 (stereo not drawn),4.52
15,O=C1N(Cc2cccc(F)c2F)CCCC1(O)CNC1CCCC1 (stereo not drawn),11.5
16,Cc1nc(-c2nnc[nH]2)sc1C(=O)N1CCCC(C(F)(F)F)C1 (stereo not drawn),7.25
17,Cc1cccc(NC(=O)Cn2nc3ccccn3c2=O)c1C,-7.35
18,CNC(=O)NC(=O)CCN1CCN(c2nccs2)CC1,11.9
19,COc1c(Br)cccc1CCNC(=O)c1ncoc1C,-53.1
20,CC(NC(=O)CCOc1ccc(F)cc1)c1nnc2n1CCCCC2 (stereo not drawn),28.8
21,CN(C)c1ncc(-c2cncnc2)c(C2CNCCO2)n1 (stereo not drawn),20.6
22,CCn1cc(CN2CCN(CC(O)c3cc(C)ccc3C)CC2)c(C)n1 (stereo not drawn),43.6
23,Cn1cc(CCC(=O)NCc2ccccc2OC(C)(C)C)cn1,-1.3

row,SMILES,INHIBITION [%]
1,Cn1cc(C(=O)Nc2cccc(F)c2)ccc1=O,42.6
2,Cc1ccc(CCC(=O)N2CCC(Nc3cccnn3)CC2)cc1,52.5
3,CCOC1COC2(CCN(S(=O)(=O)c3cccc(F)c3)CC2)C1 (stereo not drawn),29.6
4,O=C(NCc1cncc2c1CCN(Cc1ccc(F)cc1)C2)C1CC1,-14.4
5,Cc1ccc(C(=O)N(CCC#N)Cc2ccccn2)cc1C,5.48
6,CN(C)C(=O)N1CCN(c2cc(N3CCCC3CO)ncn2)CC1 (stereo not drawn),-3.68
7,OCc1ccc(CN(CCCn2ccnc2)Cc2cccnc2)o1,56
8,Cc1cccc(C(=O)NC(C(=O)NCc2ccc(O)nc2)C(C)C)c1 (stereo not drawn),28.7
9,O=C(NCCc1ccccc1)C1CCCN(c2ccc3nncn3n2)C1 (stereo not drawn),-23.5
10,COCCO[C@H]1CCN(c2cc(OC)ncn2)[C@H]1Cc1cnn(C)c1,76.2
11,CC(C)OCc1ccc(CNC(=O)NC2(CO)CCCC2)cc1,46.1
12,COCCO[C@H]1CCN(C(=O)c2cc(C)on2)[C@H]1Cc1ccccc1,28.2
13,N#Cc1ccccc1OCCN1CCC(N2CCNC2=O)CC1,24
14,COC1CCC[C@@H]2CN(Cc3csc(C)n3)C[C@H]12 (stereo partly drawn),40.3
15,O=C(COCCc1ccccc1)N1CCCC(n2cncn2)C1 (stereo not drawn),7.12
16,Cc1cc(C)n(CC2CN(CC(=O)Nc3cccnc3)CCO2)n1 (stereo not drawn),-14.3
17,CC(C)c1nc(CN2CCN(C(C)c3nc(C4CC4)no3)CC2)no1 (stereo not drawn),13.5
18,CNC(=O)CCC(=O)N1CCOC(c2ccc3cc(OC)ccc3c2)C1 (stereo not drawn),78.15
19,Cc1noc(C)c1CN1CCCC(c2noc(C3CC3)n2)C1 (stereo not drawn),-12.2
20,COCC1CC2(CCN(Cc3nccs3)CC2)CN1Cc1ccccn1 (stereo not drawn),71.1
21,CCOCC1c2c(ncn2C(C)C)CCN1C(C)C (stereo not drawn),10.5
22,COCc1nc2cc(NCc3csc(C)n3)ccc2o1,14.9
